This is an account of results in PubChem BioAssay AID485364 (National Center for Advancing Translational Sciences (NCATS), 2010).

Hit rate of the full screen: of about 360,000 compounds, about 11,000 (3.1%) were called active. Entries that show only a call come without a potency. Another 4% or so got no clear call; they are omitted. The call rests on the fitted dose curve; in most records, active means well fitted inhibition curve with a large enough effect; inconclusive means small, poorly fitted or top-dose-only effect; inactive means no such curve, though single readings can be large or run the other way. Only a selection was taken, and actives are over-represented in it overall.
Potency means the concentration at half of the fitted maximal effect.

The test concerns the target Schistosoma mansoni thioredoxin glutathione reductase (TGR) (UniProt Q962Y6). Put plainly: qHTS Assay for the Inhibitors of Schistosoma Mansoni Peroxiredoxins. Further: nearly all actives have a fitted effect of over 60% in size. The note with it: purified TGR, DTNB reduction, TNB absorbance 405 nm; series mostly up to 114 µM. The text has this:
Schistosomiasis is a major neglected tropical disease that currently affects over 200 million. It is caused by different species of flatworms, such as Schistosoma mansoni. Over the last century, drugs to treat the disease have evolved from potassium antimonyl tartrate, artemisinin, oxamniquine, to praziquantel, with praziquantel remaining the universally-used single drug of choice over the past three decades. However, transmission rates have changed little with praziquantel, and there is evidence for the development of drug resistant parasites. Because there is currently no suitable alternative therapy available, there is an urgent need to identify new targets and drugs for schistosomiasis treatment. Thioredoxin glutathione reductase (TGR), one uniquely positioned S. mansoni enzyme, has been identified as a major component of the worms' distinct and compressed antioxidant "firewall". TGR is a multifunctional enzyme that catalyzes the interconversion between reduced and oxidized forms of both glutathione (GSH) and thioredoxins, thus making it an attractive new antiparasitic target. Recently, a quantitative high-throughput screen of the NIH Molecular Libraries Small Molecule Repository (MLSMR, ~71K at the time of the screen in 2007) was performed using an assay that targeted both TGR and peroxiredoxin2 (Prx2, an H2O2-reducing enzymatic component of the S. mansoni redox "firewall") by following the decrease of NADPH fluorescence. […] Additional mechanistic link between exogenous NO donation and parasitic injury for the oxadiazole-2-oxide class of compounds was also expanded and better defined. Although the screen addressed both TGR and Prx2, the assay required post-screen target deconvolution for further characterization of the actives. In addition, the fluorescence assay was also subject to fluorescence interference from compound library members. We have developed a 1536-well-based kinetic HTS assay to address TGR alone. The assay followed the reduction of 5, 5'-dithiobis (2-nitrobenzoic acid) (DTNB) (Ellman's reagent) by NADPH and measured the increase in absorbance at 412 nm of the reaction product, TNB. […] This assay format can be used to screen the current MLSMR collection (with >300K compounds available) to find novel TGR inhibitors. Furoxan is a good choice to serve as a positive control in the primary HTS assay.
Three microliters of reagents (100 uM NADPH and 20 nM TGR or 100 uM NADPH as no-enzyme control) were dispensed into 1,536-well black clear-bottomed plates. Compounds (23 nL) were transferred via Kalypsys pin tool equipped with 1536-pin array (10 nL slotted pins, V&P Scientific, San Diego, CA). The plates were then be incubated for 15 min at room temperature, and 1 uL aliquot of 500 uM NADPH were added, immediately followed by a 1 uL aliquot of 15 mM DTNB to start the reaction. The plate was transferred to a ViewLux high-throughput CCD imager (Perkin-Elmer, Wellesley, MA) where kinetic measurements of the TNB absorbance were acquired using a 405 excitation filter. Throughout the screen, reagent bottles and all liquid lines were made light-tight to minimize reagent degradation. All screening operations were performed on a fully integrated robotic system (Kalypsys, San Diego, CA) containing one RX-130 and two RX-90 anthropomorphic robotic arms (Staubli, Duncan, SC). Library plates were screened starting from the lowest and proceeding to the highest concentration, and a "double-dipping" step of the highest concentration was required to access higher concentrations of compounds. Vehicle-only plates, with DMSO being pin-transferred to the entire column 5-48 compound area, were inserted uniformly at the beginning and the end of each library in order to monitor for and record any shifts in the background, which can be affected by reagent dispensers or loss in enzyme activity overtime. […]
(In qHTS, concentration-response curves come from the screen itself.)
In the case of `O=C(O)CCC(=O)N(Cc1ccccc1)Cc1ccccc1`, the Potency result was “inactive”. For the molecule `O=[N+]([O-])c1cccc(S(=O)(=O)NCc2ccccn2)c1`, the Potency entry was “inactive”. As to `COc1cccc(C2Nc3cccc4cccc(c34)N2)c1`, the Potency was 20 µM (active). Next, `O=C(NC1CCCCCC1)c1cccnc1Sc1ccc(Cl)cc1`: “inactive”; `CC(C)(C)c1ccc(S(=O)(=O)Nc2ccc(O)c(Sc3nc4ccccc4s3)c2)cc1`: “inactive”. For the molecule `CCCNC(=O)C1CCN(c2nc3ccc(C)cc3[nH]2)CC1`, the Potency result was “inactive”. With `O=C(Nc1nc(-c2ccco2)c(-c2ccco2)s1)c1ccco1`, the Potency was 7.94 µM (active). In the case of `O=C(Nc1nc2c(s1)CCCC2)c1ccccc1F`, the Potency entry was “inactive”.

Consider `COC(=O)c1ccccc1NC(=S)NC(=O)c1ccccc1F`, for which the Potency is 22.4 µM (active). Next, `CCc1ccc(NC(=O)c2cc(S(=O)(=O)N3CCCC(C)C3)cn2C)cc1` (centres undefined): “inactive”.

With `COc1cccc(CNC(=O)CCc2nc(-c3ccc(C)cc3)no2)c1`, the Potency entry was “inactive”. As for `COc1ccc(CNC(=O)CC2Oc3ccc(C)cc3NC2=O)cc1` (centres undefined), the Potency entry is “inactive”. With `Cc1ccn2c(Nc3ccc4c(c3)OCCO4)c(-c3ccc(C)s3)nc2c1` the entry was “inactive”; with `COc1ccc(CNC(=O)c2cc3c(=O)[nH]c4ccc(C)cc4c3s2)c(OC)c1`, “inactive”; with `COc1cccc(C(=O)N(Cc2cccc(Cl)c2)Cc2ccco2)c1`, “inactive”.

For `N#Cc1nc(/C=C/c2ccc(F)cc2)oc1NC1CCCCC1`, the Potency entry was “inactive”. Turning to `Cc1ccc(S(=O)(=O)NCCSc2ccccc2)cc1[N+](=O)[O-]`, the Potency result was “inactive”. With `CC1=NC2(CCCc3c2no[n+]3[O-])N(O)C1(C)C` (centres undefined) the figure was 44.7 µM (active). For `CCOC(=O)c1ccc(NC(=O)Cn2c(=O)cc(C)c3c(C)nn(-c4cccc(F)c4)c32)cc1`, the Potency entry was “inactive”.

On to `Cc1ccc(C2=NN(C(=O)COc3ncnc4ccccc34)C(c3ccco3)C2)cc1` (centres undefined), for which the Potency result is “inactive”. As for `COC(=O)CNC(c1ccccc1Cl)c1cc(Br)ccc1NC(=O)CCN1CCOCC1` (centres undefined), the Potency was 25.1 µM (active). For the molecule `C=C(C)Cn1c(SCC(=O)NCc2ccco2)nc2sc3c(c2c1=O)CCC3`, the Potency was 44.7 µM (active). Next, `COc1ccccc1N1CCN(c2ccc(=O)n(CC(=O)NCc3ccc(OC(C)C)cc3)n2)CC1`: “inactive”. For `COc1cc(N2C(=O)CSC2=S)cc(OC)c1OC`, the Potency entry was “inactive”.

As to `Cc1cc(-c2ccc(C)c(S(=O)(=O)N3c4ccccc4CC3C)c2)on1` (centres undefined), the Potency entry is “inactive”. On to `COc1ccc(S(=O)(=O)NCCCCOc2ccc(Cl)cc2)cc1`, for which the Potency entry was “inactive”. On to `O=C(Nc1cccc([N+](=O)[O-])c1)N1CCc2ccccc2C1`, for which the Potency result was “inactive”. Turning to `Cc1ccc(S(=O)(=O)c2cn(Cc3ccccc3)c3cc(N4CCCC4)c(F)cc3c2=O)c(C)c1`, the Potency result is “inactive”. As for `Cc1cc(O)c(C(c2ccccc2)N2CCN(c3ccccc3F)CC2)c(=O)n1Cc1ccco1` (centres undefined), the Potency is 3.16 µM (active). Next, `COc1cc(CNCCSc2nnnn2C)ccc1OCc1ccc(Cl)cc1Cl`: “inactive”.

With `CCc1cnc2c(c1SCC(=O)N1CCC(C)CC1)c(=O)n(C)c(=O)n2C`, the Potency entry is “inactive”. Turning to `Cc1cccc(NC(=O)C(C)SCc2ccccc2)c1` (centres undefined), the Potency result is “inactive”. As to `Cc1cccnc1NC(=O)CSc1nnc(COc2ccc(C(C)C)cc2)n1C`, the Potency entry is “inactive”. Regarding `CCn1c(C)c(C)c2cc(C(=O)NCCc3cc(OC)ccc3OC)ccc21`, the Potency result was “inactive”. With `COc1cccc(N2C(=O)NC(=O)/C(=C\c3ccc([N+](=O)[O-])s3)C2=O)c1` the figure was 8.91 µM (active); with `Cc1ccc(C)c(CN2C(=O)c3ccccc3S(=O)c3ccc(C(=O)N4CCOCC4)cc32)c1` (centres undefined), “inactive”. With `COC(=O)CCNc1ccc2c(c1)OCCO2` the entry was “inactive”. Next, `CCN(CC)CCNC(=O)c1cc2c(=O)oc3ccc(C)cc3c2s1`: “inactive”; `CCN(CCCNC(=O)Cn1ncc2c3ccccc3n(C)c2c1=O)Cc1ccccc1`: “inactive”. With `COc1cccc(CN2CCc3nc(SCC(=O)Nc4ccccc4)[nH]c(=O)c3C2)c1`, the Potency result is “inactive”. Next, `Cc1ccc(N(C)C(=O)C2CCN(S(=O)(=O)c3ccc4c(c3)CCCN4C(=O)C3CCC3)CC2)cc1`: “inactive”.

Consider `CCS(=O)(=O)Nc1ccc(C2=NN(C(C)=O)C(c3cccs3)C2)cc1` (centres undefined), for which the Potency result is “inactive”.

On to `CCOCCCNC(=O)c1c(NC(=O)Cc2coc3c(C)c(C)ccc23)sc2c1CCC2`, for which the Potency result is “inactive”. Next, `Cc1ccccc1NC(=S)Nc1cccc([N+](=O)[O-])c1`: 44.7 µM (active); `CC(C)CC(=O)NCC(c1ccc2c(c1)OCO2)N1CCN(c2ccc(F)cc2)CC1` (centres undefined): “inactive”. As to `Cc1oc2ccc(O)c(CN3CCCCC3)c2c1C(=O)Nc1cccc(C(F)(F)F)c1`, the Potency entry is “inactive”. With `COCCNC(=O)CSc1nc(-c2ccccc2)[nH]c1-c1ccc(C)cc1` the entry was “inactive”; with `CCOc1ccc(-c2nc(C)sc2CC(=O)O)cc1`, “inactive”; with `CCS(=O)(=O)c1ncc(N(Cc2ccc(F)cc2)Cc2ccco2)c(C(=O)Nc2cc(C)ccc2C)n1`, “inactive”.
